PubChem BioAssay
Active and inactive are the calls of the source.

What was measured:
[1] = small molecules captured by biotinylated probe aFSTL3 – biochemical, small-molecule microarray, fluorescence 635/667, stem cell growth factor project, primary screen (AID 1064); conditions: higher = more signal;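 also: measures binding of the biotinylated anti-FSTL3 antibody to printed compounds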
[2] = binders from COS7 lysate, DM2A8 probe, primary screen, torsin A project, cell lysate, small-molecule microarray, fluorescence 635/667 (AID 1065); conditions: higher = more signal, COS7 lysate expressing mutant human TOR1A
[3] = small molecules captured by biotinylated probe aFGF2 – biochemical, small-molecule microarray, fluorescence 635/667, stem cell growth factor project, primary screen (AID 1067); conditions: higher = more signal;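 also: measures binding of biotinylated aFGF2 protein to printed compounds on slides; z-score merges feature fluorescence and signal-to-noise across triplicate slides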
[4] = small molecules captured by biotinylated probe aFGF10 – biochemical, small-molecule microarray, fluorescence 635/667, stem cell growth factor project, primary screen (AID 1071); conditions: higher = more signal;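 also: score merges 667 nm spot intensity and signal to noise from triplicate slides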
[5] = target: Neurogenic locus notch homolog protein 2 (Homo sapiens) (UniProt Q04721); assay: small molecules binding Notch2 protein – biochemical, small-molecule microarray, 635 nm fluorescence, stem cell growth factors, primary screen (AID 1073); conditions: higher = more signal
[6] = target: Pro-neuregulin-1, membrane-bound isoform (Homo sapiens) (UniProt Q02297); assay: small molecules binding neuregulin-1 protein – biochemical, small-molecule microarray, fluorescence 635/667, psychiatric disease protein project, primary screen (AID 1075); conditions: NRG1 binding, 635 nm fluorescence, higher = more signal;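 also: score combines 667 nm spot fluorescence with signal to noise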
Chain of Pro-neuregulin-1, membrane-bound isoform (Homo sapiens) (Q02297 whole entry, looked up, the tested form may be a part, canonical isoform): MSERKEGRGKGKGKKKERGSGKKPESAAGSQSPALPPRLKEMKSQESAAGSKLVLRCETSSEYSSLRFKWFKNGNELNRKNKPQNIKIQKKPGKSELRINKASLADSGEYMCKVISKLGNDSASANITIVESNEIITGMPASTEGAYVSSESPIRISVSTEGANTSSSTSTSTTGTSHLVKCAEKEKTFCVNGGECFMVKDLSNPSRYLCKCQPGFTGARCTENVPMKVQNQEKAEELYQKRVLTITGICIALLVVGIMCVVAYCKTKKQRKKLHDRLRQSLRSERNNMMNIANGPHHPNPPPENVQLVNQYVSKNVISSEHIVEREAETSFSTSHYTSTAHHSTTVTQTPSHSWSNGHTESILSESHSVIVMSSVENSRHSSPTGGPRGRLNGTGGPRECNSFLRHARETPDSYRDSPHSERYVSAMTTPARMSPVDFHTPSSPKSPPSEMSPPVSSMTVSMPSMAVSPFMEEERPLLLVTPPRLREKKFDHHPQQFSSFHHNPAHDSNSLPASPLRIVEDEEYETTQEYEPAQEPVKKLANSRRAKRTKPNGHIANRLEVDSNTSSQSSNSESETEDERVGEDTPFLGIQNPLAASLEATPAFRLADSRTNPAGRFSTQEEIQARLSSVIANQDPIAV

[7] = tested on: Neuregulin-1 EGF-like domain; assay: small molecules binding NRG1 EGF domain – biochemical, small-molecule microarray, 635 nm fluorescence, primary screen (AID 1081); conditions: higher = more signal;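 also: binding of the protein to compounds printed on small-molecule microarray slides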
[8] = FRG1 expression reporter modulators in myotubes – cell-based, C2C12 myotubes, firefly/Renilla luciferase, luminescence, FRG1 inhibition for FSHD, primary screen (AID 1084); conditions: FRG1 promoter luciferase, higher = more signal, called active from +8 up or from −8 down
[9] = small molecules captured by biotinylated probe aFST – biochemical, small-molecule microarray, fluorescence 635/667, stem cell growth factor project, primary screen (AID 1086); conditions: higher = more signal;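 also: score merges 667 nm fluorescence with signal-to-noise of each printed compound spot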
[10] = binders of probe aHhip on microarray, primary screen, stem cell growth factor project, biochemical, small-molecule microarray, fluorescence 635/667 (AID 1087); conditions: higher = more signal;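 also: score merges spot fluorescence at 667nm with spot signal to noise ratio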
[11] = tested on: PRMT1 (protein arginine N-methyltransferase 1); assay: small molecules binding arginine methyltransferase PRMT1 – biochemical, small-molecule microarray, 635 nm fluorescence, primary screen (AID 1088); conditions: higher = more signal;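 also: binding of Prmt1 protein to compounds spotted on small-molecule microarray slides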
[12] = growth effects on S. cerevisiae YJM789 – YJM789 clinical isolate, OD600, 24 h, basal, primary screen (AID 1089); conditions: higher = more signal, called active from +8 up or from −8 down;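 also: growth of clinical yeast isolate S. cerevisiae YJM 789 seeded 1000 cells per well; test concentration not given here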
[13] = S. pombe growth modifiers, basal conditions – strain 972, OD600, 24 h, no modulator, primary screen (AID 1090);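 also: basal condition with compound alone and no growth modifier present; test concentration not given here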; conditions: S. pombe 972 growth, higher = more signal, called active from +8 up or from −8 down
[14] = budding yeast growth modifiers under rapamycin – strain BY4716, OD600, 96 h, primary screen (AID 1091); also: test concentration not given here; conditions: S. cerevisiae BY4716 + rapamycin, higher = more signal, called active from +8 up or from −8 down
[15] = target: Torsin-1A-interacting protein 2 (Homo sapiens) (UniProt Q8NFQ8); assay: small molecules binding lysate-expressed LULL1 – cell lysate, human LULL1 lysate, 635/667 nm fluorescence, primary screen (AID 1092); conditions: small-molecule microarray, hLULL1 lysate binding, 635 nm fluorescence; higher = more signal;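 also: probe is lysate of COS7 cells overexpressing human LULL1; score merges per-feature 667 nm fluorescence with signal-to-noise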
Chain of Torsin-1A-interacting protein 2 (Homo sapiens) (Q8NFQ8 whole entry, looked up): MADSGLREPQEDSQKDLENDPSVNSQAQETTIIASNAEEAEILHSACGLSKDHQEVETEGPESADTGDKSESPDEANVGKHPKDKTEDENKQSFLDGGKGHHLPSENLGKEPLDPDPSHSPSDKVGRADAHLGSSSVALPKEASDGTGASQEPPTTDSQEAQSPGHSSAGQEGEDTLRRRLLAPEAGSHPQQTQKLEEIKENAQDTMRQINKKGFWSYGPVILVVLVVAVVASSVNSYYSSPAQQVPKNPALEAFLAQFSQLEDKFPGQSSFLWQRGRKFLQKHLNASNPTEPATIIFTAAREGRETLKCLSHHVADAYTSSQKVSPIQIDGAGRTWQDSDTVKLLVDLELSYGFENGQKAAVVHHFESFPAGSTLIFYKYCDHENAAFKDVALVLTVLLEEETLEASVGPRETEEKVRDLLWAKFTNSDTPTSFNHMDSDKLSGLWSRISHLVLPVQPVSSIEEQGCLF

[16] = optical density change of DRC41 E. coli – strain DRC41, OD650, 24 h, E. coli filamentation project, primary screen (AID 1093);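 also: MC1000 strain lacking acrAB efflux and sulA so SOS filamentation is blocked; test concentration not given here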; conditions: E. coli DRC41 growth, higher = more signal, called active from +8 up or from −8 down
[17] = probe aLefty2 binding to arrayed compounds – biochemical, biotinylated probe, 635/667 nm fluorescence, primary screen (AID 1094); conditions: small-molecule microarray, higher = more signal;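 also: score merges spot fluorescence near 667 nm with spot signal-to-noise ratio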
[18] = tested on: Noggin (protein binding on small-molecule microarray); assay: small molecules binding Noggin protein – biochemical, 635/667 nm fluorescence, primary screen (AID 1095); conditions: 635 nm fluorescence, higher = more signal;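 also: score merges 667 nm feature fluorescence with signal to noise over triplicate slides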
[19] = target: Neurogenic locus notch homolog protein 3 (Homo sapiens) (UniProt Q9UM47); assay: small molecules binding NOTCH3 protein – biochemical, 635/667 nm fluorescence, primary screen (AID 1096); conditions: small-molecule microarray, 635 nm fluorescence, higher = more signal
Chain of Neurogenic locus notch homolog protein 3 (Homo sapiens) (Q9UM47 whole entry, looked up): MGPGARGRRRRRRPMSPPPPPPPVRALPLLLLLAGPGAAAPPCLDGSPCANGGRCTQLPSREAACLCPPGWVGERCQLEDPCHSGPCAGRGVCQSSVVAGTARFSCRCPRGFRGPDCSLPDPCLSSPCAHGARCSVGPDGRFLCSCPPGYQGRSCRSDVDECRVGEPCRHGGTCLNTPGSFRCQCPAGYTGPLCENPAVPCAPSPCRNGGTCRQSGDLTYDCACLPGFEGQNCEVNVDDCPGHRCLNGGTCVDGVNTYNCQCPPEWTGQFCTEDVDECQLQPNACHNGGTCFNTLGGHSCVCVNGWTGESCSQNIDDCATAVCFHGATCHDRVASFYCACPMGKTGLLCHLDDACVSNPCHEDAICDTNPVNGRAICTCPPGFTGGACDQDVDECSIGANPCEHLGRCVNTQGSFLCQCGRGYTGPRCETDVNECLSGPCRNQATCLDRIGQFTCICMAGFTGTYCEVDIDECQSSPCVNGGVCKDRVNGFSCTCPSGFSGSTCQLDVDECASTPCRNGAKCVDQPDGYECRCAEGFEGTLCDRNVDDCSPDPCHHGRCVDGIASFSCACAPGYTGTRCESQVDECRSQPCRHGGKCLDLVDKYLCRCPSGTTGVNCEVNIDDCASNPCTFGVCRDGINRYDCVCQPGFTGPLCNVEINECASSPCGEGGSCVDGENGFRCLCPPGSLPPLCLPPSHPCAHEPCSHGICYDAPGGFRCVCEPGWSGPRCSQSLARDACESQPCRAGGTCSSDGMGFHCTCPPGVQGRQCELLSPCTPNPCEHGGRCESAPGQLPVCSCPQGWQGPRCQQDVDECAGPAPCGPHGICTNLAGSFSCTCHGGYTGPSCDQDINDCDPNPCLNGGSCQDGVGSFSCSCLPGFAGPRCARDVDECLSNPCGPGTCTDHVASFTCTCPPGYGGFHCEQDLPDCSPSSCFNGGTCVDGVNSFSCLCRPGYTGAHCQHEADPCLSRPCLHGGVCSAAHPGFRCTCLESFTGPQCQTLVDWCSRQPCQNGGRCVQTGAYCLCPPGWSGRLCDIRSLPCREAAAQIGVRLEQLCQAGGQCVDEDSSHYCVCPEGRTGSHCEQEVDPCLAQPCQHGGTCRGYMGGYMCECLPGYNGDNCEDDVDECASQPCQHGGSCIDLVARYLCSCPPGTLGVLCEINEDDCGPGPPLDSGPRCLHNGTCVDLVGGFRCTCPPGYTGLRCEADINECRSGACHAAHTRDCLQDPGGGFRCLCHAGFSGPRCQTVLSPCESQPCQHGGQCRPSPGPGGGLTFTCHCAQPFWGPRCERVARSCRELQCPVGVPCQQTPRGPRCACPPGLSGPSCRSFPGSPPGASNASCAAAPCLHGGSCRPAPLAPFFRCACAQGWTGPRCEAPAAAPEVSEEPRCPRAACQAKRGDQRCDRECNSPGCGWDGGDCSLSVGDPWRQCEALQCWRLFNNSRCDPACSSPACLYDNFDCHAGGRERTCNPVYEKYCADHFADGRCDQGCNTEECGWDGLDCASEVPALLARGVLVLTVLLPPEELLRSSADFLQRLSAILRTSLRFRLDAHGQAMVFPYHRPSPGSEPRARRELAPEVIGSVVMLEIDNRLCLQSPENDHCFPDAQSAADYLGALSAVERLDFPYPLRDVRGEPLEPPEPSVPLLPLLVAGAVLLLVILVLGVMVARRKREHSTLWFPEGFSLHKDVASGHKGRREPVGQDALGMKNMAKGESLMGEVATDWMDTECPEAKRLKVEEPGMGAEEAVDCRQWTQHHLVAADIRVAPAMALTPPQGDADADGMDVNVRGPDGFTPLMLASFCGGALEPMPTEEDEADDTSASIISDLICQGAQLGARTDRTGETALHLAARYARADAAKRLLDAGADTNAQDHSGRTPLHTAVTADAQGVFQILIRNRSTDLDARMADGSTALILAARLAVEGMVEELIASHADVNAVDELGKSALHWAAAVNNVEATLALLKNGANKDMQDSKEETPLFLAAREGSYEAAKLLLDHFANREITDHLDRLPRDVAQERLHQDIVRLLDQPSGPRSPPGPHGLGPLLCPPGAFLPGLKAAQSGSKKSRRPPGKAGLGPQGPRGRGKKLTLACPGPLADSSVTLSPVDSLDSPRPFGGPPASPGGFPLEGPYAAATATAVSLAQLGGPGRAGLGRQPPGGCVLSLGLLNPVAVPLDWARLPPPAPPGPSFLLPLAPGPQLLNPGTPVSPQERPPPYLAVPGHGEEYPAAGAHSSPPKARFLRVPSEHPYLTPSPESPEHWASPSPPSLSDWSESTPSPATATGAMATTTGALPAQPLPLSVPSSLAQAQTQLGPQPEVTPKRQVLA

[20] = probe aEGFR binding to arrayed compounds – biochemical, biotinylated probe, 635/667 nm fluorescence, primary screen (AID 1097); conditions: small-molecule microarray, higher = more signal;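 also: probe is a biotinylated anti-EGFR antibody binding compounds printed on slides; score combines fluorescence near 667 nm and signal to noise of each spot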

Row | SMILES | composite z-score [1] | composite z-score [2] | composite z-score [3] | composite z-score [4] | composite z-score [5] | composite z-score [6] | composite z-score [7] | z-score [8] | composite z-score [9] | composite z-score [10] | composite z-score [11] | z-score [12] | z-score [13] | z-score [14] | composite z-score [15] | z-score [16] | composite z-score [17] | composite z-score [18] | composite z-score [19] | composite z-score [20]
1 | O=C1OCC=C[C@H]2OC34C=CCN(c5ccc6ccccc6c5)C(=O)[C@H]3N(CCCCCCO)C(=O)[C@@H]4[C@@H]12 (stereo not given in full) | 0.787 | 1.94 | -0.133 | -0.566 | -1.15 | 0.781 | 1.57 | 0.78 (inactive) | -0.302 | -0.226 | -0.518 | -0.966 (inactive) | -0.715 (inactive) | -0.806 (inactive) | 2.62 | -0.133 (inactive) | -0.0493 | -1.33 | -0.435 | -0.256
2 | CC(C)c1ccc(NN2C(C(O)C(c3ccccc3)c3ccccc3)C=CC3C(=O)N(c4ccccc4)C(=O)C32)cc1 (stereo not given) | -0.304 | -0.612 | 0.116 | 0.903 | 1.53 | 1.63 | 1.26 | 0.358 (inactive) | 1.25 | 0.452 | 1.56 | 0.709 (inactive) | -0.223 (inactive) | 1.04 (inactive) | 2.63 | -2.08 (inactive) | 0.0399 | 0.63 | 1.06 | 0.104
3 | CC1CC/C=C\[C@H]2OC34C=CCN(Cn5nnc6ccccc65)C(=O)[C@H]3N(C(CO)C(C)C)C(=O)[C@@H]4C2C(=O)O1 (stereo not given in full) | 0.0351 | -0.804 | -0.175 | -0.266 | 0.145 | 1.22 | 1.42 | 0.298 (inactive) | -0.314 | 0.0505 | 1.34 | -0.973 (inactive) | -1.02 (inactive) | -0.931 (inactive) | 3.28 | 0.309 (inactive) | 0.0723 | -0.772 | 0.113 | -0.0987
4 | CC(C)(C)OC(=O)CC[C@]12N=C(c3ccc(OCCCO)cc3)O[C@H]1c1ccccc1N(CCS(=O)(=O)c1ccccc1)C2=O | 0.144 | 0.433 | -0.0024 | 0.137 | 1.42 | 0.882 | 1.26 | 0.281 (inactive) | 0.682 | 0.0139 | 1.55 | 1.03 (inactive) | 1.65 (inactive) | 0.246 (inactive) | 3.17 | 0.522 (inactive) | 0.101 | 0.905 | 1.1 | 0.0288
5 | CCOC(=O)C1=CCC(c2ccccc2)N(S(=O)(=O)CC[Si](C)(C)C)C1 (stereo not given) | -0.264 | 0.701 | -0.137 | -0.765 | -0.606 | 0.0168 | -0.518 | -3.74 (inactive) | -0.407 | -0.0994 | -0.0595 | -0.465 (inactive) | 0.178 (inactive) | 2.78 (inactive) | 0.0058 | 0.185 (inactive) | -0.235 | -0.288 | -0.822 | -0.334
